# Results as given in PMC7862700, “An all-to-all approach to the identification of sequence-specific readers for epigenetic DNA modifications on cytosine”.
# Columns and labels:
# Assay in all cases: DAPPL (digital affinity profiling via proximity ligation, sequencing); 10 mM Tris-HCl pH 7.5, 50 mM NaCl, 1 mM DTT, 4% glycerol, room temperature, 30 min; GST-TFs on glutathione beads, 16-mer random dsDNA library, 0.1% formaldehyde crosslink after washing; high values mean tight binding
# FLI1 = target: T1, FLI1 (Homo sapiens, UniProt Q01543 1-452); details: protein: recombinant; tags: N-terminal GST; dsDNA, one strand shown
# T1 sequence: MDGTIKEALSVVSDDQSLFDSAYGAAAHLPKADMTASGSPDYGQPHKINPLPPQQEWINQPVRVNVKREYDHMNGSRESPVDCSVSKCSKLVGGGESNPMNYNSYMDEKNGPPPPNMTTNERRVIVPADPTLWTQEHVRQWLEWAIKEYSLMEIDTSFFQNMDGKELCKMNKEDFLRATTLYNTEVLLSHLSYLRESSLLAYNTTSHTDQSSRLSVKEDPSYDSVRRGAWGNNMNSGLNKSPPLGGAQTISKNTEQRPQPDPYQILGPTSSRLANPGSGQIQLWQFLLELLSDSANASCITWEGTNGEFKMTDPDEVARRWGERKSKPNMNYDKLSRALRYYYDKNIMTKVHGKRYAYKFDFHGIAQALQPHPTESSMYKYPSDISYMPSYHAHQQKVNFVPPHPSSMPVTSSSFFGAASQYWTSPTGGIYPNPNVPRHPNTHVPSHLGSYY
# In short: (§1)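 Binding signal is each hexamer's read frequency for a factor divided by its frequency in the tag-only sample. The factors were GST-fused human transcription factors from yeast, captured on glutathione beads, DNA-barcoded and pooled with that sample. Pools were incubated with 200 nmole of a random double-stranded 16-mer DNA library in Tris/NaCl/DTT/glycerol buffer at room temperature for 30 min, then washed, crosslinked with 0.1% formaldehyde, proximity-ligated with BsaI/T4 ligase (1 h, 37 °C), PCR-amplified and sequenced on an Illumina NextSeq500.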
# ELK1 = target: T2, ELK1 (Homo sapiens, UniProt P19419 1-428); details: protein: recombinant; tags: N-terminal GST; dsDNA, one strand shown
# T2 sequence: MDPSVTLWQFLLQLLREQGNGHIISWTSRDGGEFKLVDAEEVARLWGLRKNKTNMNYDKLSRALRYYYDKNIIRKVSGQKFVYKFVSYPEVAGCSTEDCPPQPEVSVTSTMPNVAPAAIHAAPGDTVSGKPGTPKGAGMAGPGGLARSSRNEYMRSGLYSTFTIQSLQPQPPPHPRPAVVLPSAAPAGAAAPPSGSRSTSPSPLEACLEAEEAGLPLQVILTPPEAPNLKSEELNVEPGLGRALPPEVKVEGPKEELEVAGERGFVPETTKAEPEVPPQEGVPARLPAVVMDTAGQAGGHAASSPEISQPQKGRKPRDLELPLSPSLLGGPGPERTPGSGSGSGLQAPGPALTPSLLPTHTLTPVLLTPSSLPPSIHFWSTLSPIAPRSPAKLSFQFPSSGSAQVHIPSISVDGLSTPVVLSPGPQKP
# In short: as §1
# GABPA = target: T3, GABPA (Homo sapiens, UniProt Q06546 1-454); details: protein: recombinant; tags: N-terminal GST; dsDNA, one strand shown
# T3 sequence: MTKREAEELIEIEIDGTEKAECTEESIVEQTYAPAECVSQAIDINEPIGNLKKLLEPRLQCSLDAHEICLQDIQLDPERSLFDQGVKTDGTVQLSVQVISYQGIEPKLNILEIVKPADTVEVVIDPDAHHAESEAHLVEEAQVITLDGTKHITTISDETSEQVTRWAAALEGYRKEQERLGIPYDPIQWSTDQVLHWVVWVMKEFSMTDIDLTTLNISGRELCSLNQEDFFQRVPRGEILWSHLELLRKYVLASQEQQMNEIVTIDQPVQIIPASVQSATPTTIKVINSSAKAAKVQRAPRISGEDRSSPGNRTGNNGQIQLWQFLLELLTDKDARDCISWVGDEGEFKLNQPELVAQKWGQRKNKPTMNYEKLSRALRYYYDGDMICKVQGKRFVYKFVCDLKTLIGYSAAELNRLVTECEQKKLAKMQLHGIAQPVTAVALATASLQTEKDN
# In short: as §1
# ERG = target: T4, ERG (Homo sapiens, UniProt P11308 1-479); details: protein: recombinant; tags: N-terminal GST; dsDNA, one strand shown
# T4 sequence: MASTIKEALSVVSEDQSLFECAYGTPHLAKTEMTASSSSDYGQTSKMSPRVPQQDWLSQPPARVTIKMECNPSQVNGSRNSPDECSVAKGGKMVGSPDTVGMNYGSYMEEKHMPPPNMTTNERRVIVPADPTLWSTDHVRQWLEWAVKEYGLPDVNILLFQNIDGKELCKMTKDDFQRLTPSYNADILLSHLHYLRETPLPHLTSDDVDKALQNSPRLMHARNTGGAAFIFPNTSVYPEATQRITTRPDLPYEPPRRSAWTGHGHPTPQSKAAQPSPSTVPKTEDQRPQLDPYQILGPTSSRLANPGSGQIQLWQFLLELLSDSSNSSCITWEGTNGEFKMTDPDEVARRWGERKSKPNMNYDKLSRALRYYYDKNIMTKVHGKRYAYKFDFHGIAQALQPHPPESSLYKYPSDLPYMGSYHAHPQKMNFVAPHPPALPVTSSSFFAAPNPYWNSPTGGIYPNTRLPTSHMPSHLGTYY
# In short: as §1
# ELF1 = ELF1 (Homo sapiens, UniProt P32519 1-619); details: protein: recombinant; tags: N-terminal GST; dsDNA, one strand shown
# In short: as §1
# EHF = target: T5, EHF (Homo sapiens, UniProt Q9NZC4 1-300); details: protein: recombinant; tags: N-terminal GST; dsDNA, one strand shown
# T5 sequence: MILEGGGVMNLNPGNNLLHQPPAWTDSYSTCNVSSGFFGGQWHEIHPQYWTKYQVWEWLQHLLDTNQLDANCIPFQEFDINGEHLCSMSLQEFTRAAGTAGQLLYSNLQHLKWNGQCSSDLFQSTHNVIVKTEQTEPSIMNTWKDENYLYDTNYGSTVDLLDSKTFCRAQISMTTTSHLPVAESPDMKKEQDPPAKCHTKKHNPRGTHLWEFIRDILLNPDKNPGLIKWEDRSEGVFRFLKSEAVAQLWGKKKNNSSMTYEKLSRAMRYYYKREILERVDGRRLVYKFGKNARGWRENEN
# In short: as §1
# SPI1 = SPI1 (Homo sapiens, UniProt P17947 1-270); details: protein: recombinant; tags: N-terminal GST; dsDNA, one strand shown
# In short: as §1
# SPIB = SPIB (Homo sapiens, UniProt Q01892 1-262); details: protein: recombinant; tags: N-terminal GST; dsDNA, one strand shown
# In short: as §1
# ELK3 = target: T6, ELK3 (Homo sapiens, UniProt P41970 1-407); details: protein: recombinant; tags: N-terminal GST; dsDNA, one strand shown
# T6 sequence: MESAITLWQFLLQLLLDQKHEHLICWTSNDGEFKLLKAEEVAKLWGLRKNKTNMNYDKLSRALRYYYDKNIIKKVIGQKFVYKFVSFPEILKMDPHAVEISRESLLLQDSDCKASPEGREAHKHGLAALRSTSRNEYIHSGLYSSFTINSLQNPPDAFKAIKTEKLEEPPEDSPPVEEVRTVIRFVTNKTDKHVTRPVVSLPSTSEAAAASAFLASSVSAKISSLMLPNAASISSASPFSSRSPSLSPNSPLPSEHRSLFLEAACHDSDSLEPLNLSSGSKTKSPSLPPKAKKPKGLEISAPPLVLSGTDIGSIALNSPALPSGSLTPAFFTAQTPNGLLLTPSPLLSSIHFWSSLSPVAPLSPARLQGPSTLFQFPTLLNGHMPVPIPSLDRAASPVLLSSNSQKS
# In short: as §1
# FEV = target: T7, FEV (Homo sapiens, UniProt Q99581 1-238); details: protein: recombinant; tags: N-terminal GST; dsDNA, one strand shown
# T7 sequence: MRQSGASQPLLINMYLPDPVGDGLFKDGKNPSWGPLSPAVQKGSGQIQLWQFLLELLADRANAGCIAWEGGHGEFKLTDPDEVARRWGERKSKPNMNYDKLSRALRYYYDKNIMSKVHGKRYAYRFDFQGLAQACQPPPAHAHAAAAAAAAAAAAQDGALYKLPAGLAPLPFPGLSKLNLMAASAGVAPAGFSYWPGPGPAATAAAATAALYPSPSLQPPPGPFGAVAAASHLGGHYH
# In short: as §1
# ETV5 = ETV5 (Homo sapiens, UniProt P41161 1-510); details: protein: recombinant; tags: N-terminal GST; dsDNA, one strand shown
# In short: as §1
# HSF1 = HSF1 (Homo sapiens, UniProt Q00613 1-529); details: protein: recombinant; tags: N-terminal GST; chain copies: 3; dsDNA, one strand shown
# In short: as §1
# SPIC = target: T8, SPIC (Homo sapiens, UniProt Q8N5J4 1-248); details: protein: recombinant; tags: N-terminal GST; dsDNA, one strand shown
# T8 sequence: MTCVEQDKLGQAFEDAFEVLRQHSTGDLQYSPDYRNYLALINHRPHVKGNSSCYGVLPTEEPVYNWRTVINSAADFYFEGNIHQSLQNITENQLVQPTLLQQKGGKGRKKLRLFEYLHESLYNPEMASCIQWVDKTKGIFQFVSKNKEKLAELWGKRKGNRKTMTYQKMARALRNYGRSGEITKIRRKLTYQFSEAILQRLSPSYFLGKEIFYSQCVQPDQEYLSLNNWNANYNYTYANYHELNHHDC
# In short: as §1
# ELF4 = ELF4 (Homo sapiens, UniProt Q99607 1-663); details: protein: recombinant; tags: N-terminal GST; dsDNA, one strand shown
# In short: as §1
# ELK4 = target: T9, ELK4 (Homo sapiens, UniProt P28324-2 1-405); details: protein: recombinant; tags: N-terminal GST; dsDNA, one strand shown
# T9 sequence: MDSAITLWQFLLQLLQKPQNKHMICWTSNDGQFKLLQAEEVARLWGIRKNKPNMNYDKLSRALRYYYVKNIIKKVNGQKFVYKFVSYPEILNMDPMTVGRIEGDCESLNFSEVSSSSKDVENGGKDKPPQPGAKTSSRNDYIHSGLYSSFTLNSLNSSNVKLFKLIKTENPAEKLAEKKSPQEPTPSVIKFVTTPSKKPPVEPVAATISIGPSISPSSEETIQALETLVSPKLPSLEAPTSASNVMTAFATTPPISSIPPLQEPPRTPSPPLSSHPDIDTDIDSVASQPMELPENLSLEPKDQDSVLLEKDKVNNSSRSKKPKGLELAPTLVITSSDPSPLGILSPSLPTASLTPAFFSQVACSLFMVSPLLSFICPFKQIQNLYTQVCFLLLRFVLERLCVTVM
# In short: as §1
# ETV2 = target: T10, ETV2 (Homo sapiens, UniProt O00321 1-342); details: protein: recombinant; tags: N-terminal GST; dsDNA, one strand shown
# T10 sequence: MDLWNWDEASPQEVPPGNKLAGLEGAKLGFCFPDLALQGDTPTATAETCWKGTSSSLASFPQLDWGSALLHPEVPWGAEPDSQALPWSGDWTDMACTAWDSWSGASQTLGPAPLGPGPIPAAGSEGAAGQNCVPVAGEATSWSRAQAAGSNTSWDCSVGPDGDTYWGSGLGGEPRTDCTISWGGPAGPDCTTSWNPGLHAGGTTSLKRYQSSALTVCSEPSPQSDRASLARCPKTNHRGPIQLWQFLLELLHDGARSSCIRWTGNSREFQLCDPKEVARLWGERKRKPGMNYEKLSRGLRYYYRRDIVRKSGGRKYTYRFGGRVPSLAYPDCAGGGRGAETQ
# In short: as §1
# ELF3 = target: T11, ELF3 (Homo sapiens, UniProt P78545 1-371); details: protein: recombinant; tags: N-terminal GST; dsDNA, one strand shown
# T11 sequence: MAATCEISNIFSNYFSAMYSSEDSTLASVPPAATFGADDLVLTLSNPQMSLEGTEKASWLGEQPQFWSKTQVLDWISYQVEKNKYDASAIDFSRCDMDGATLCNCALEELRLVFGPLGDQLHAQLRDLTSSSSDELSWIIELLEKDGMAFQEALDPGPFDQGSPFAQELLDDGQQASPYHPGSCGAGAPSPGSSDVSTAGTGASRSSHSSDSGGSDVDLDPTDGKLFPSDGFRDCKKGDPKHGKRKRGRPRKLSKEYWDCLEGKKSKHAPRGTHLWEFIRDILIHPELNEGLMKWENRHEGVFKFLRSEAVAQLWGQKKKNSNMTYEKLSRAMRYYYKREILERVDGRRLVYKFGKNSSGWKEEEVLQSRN
# In short: as §1
# CRX = CRX (Homo sapiens, UniProt O43186 1-299); details: protein: recombinant; tags: N-terminal GST; dsDNA, one strand shown
# In short: as §1
# ETV1 = ETV1 (Homo sapiens, UniProt P50549 1-477); details: protein: recombinant; tags: N-terminal GST; dsDNA, one strand shown
# In short: as §1
# Sequence of ETV5 (P41161 whole entry): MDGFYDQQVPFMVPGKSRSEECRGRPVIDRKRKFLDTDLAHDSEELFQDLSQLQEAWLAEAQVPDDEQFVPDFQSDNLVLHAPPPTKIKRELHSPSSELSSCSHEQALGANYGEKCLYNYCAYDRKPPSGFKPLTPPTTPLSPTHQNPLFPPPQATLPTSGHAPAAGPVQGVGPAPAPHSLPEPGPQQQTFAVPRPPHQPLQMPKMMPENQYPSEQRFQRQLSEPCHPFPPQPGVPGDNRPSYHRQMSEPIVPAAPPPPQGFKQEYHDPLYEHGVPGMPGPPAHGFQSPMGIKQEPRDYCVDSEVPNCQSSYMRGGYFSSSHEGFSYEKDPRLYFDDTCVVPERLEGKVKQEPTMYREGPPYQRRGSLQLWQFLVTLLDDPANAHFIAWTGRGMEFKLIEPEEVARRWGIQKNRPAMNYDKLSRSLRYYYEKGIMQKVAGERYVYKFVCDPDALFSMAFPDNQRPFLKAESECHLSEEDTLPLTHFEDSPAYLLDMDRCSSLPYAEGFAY
# Sequence of SPIB (Q01892 whole entry): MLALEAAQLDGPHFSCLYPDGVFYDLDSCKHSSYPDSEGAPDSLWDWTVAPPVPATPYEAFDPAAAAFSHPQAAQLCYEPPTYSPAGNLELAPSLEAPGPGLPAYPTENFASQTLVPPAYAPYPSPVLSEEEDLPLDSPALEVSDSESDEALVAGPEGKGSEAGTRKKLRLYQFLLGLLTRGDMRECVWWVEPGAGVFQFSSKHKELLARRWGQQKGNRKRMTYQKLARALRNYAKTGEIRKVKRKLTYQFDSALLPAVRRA
# Sequence of ETV1 (P50549 whole entry): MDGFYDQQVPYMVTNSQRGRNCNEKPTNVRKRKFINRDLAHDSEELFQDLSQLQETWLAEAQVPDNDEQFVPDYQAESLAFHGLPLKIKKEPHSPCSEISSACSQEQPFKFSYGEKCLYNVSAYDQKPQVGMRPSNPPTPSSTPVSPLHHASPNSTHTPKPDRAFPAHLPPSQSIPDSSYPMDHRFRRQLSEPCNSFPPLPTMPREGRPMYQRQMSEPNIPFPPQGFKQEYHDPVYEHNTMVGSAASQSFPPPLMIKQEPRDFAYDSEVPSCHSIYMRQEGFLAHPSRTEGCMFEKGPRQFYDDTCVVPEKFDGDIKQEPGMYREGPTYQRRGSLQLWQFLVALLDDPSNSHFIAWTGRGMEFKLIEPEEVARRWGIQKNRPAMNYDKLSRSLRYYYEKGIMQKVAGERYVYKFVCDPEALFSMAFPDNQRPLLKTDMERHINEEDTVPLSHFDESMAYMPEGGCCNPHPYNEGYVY
# Sequence of ELF4 (Q99607 whole entry): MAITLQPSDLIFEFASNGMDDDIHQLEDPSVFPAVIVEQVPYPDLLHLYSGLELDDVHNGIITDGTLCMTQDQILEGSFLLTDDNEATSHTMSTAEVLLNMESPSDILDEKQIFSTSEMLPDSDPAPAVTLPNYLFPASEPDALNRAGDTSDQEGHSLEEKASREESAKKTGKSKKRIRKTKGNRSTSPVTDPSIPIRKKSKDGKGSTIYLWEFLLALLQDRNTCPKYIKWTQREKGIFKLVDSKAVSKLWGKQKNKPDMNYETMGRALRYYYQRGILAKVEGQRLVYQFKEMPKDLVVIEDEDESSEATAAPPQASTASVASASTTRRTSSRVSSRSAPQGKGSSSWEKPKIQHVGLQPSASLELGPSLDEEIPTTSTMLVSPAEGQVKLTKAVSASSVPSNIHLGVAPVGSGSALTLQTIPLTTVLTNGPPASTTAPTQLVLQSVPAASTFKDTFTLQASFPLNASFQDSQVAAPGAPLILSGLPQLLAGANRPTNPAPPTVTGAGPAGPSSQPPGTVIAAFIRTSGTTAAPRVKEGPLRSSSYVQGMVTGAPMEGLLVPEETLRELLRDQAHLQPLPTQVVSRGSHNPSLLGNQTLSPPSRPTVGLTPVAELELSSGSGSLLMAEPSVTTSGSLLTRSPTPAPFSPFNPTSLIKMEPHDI
# Sequence of ELF1 (P32519 whole entry): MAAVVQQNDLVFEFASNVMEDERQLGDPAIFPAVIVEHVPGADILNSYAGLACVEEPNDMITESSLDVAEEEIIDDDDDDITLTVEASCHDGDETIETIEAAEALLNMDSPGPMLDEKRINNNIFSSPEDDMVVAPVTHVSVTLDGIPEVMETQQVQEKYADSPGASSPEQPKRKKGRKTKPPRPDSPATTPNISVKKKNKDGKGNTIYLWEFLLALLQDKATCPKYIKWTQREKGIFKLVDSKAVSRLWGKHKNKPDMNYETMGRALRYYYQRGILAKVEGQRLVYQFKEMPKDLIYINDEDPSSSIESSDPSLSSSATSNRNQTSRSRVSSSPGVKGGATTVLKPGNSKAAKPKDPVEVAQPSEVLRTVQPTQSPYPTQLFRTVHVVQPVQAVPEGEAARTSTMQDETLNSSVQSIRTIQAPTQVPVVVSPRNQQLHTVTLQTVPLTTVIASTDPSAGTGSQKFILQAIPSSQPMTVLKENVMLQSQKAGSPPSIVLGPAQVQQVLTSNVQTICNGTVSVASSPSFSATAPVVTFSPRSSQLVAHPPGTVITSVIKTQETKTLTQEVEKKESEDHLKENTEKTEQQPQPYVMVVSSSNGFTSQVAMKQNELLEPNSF
# Sequence of HSF1 (Q00613 whole entry): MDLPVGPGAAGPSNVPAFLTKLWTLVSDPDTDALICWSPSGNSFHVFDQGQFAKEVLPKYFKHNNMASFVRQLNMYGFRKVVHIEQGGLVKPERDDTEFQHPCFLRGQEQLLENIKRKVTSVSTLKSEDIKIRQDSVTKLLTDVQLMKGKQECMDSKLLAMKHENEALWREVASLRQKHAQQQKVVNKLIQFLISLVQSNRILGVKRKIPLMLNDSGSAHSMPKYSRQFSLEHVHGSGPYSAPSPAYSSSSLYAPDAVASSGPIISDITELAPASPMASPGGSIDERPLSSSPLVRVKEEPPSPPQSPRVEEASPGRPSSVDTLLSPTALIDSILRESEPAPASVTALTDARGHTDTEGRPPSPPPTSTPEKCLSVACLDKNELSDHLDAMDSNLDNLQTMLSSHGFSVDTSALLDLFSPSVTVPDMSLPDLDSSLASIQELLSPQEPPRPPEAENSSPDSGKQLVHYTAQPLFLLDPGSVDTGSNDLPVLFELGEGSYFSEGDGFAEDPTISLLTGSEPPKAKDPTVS
# Sequence of CRX (O43186 whole entry): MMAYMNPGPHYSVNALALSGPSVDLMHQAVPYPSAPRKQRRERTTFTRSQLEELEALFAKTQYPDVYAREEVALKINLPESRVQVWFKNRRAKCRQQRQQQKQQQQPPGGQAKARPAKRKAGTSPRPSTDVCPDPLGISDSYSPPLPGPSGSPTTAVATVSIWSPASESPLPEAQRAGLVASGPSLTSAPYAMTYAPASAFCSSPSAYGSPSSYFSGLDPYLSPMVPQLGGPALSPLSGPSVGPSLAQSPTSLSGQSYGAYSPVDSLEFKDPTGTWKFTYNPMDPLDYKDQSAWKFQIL
sequence,measurement,setting,value
TCCACT,binding signal,FLI1,"1.47 fold enrichment (6-mer frequency, TF over GST control)"
same,binding signal,ELK1,"1.52 fold enrichment (6-mer frequency, TF over GST control)"
same,binding signal,GABPA,"1.51 fold enrichment (6-mer frequency, TF over GST control)"
same,binding signal,ERG,"1.54 fold enrichment (6-mer frequency, TF over GST control)"
same,binding signal,ELF1,"1.5 fold enrichment (6-mer frequency, TF over GST control)"
same,binding signal,EHF,"1.36 fold enrichment (6-mer frequency, TF over GST control)"
same,binding signal,SPI1,"1.5 fold enrichment (6-mer frequency, TF over GST control)"
same,binding signal,SPIB,"1.39 fold enrichment (6-mer frequency, TF over GST control)"
same,binding signal,ELK3,"1.49 fold enrichment (6-mer frequency, TF over GST control)"
same,binding signal,FEV,"1.54 fold enrichment (6-mer frequency, TF over GST control)"
same,binding signal,ETV5,"1.49 fold enrichment (6-mer frequency, TF over GST control)"
same,binding signal,HSF1,"1.47 fold enrichment (6-mer frequency, TF over GST control)"
same,binding signal,SPIC,"1.4 fold enrichment (6-mer frequency, TF over GST control)"
same,binding signal,ELF4,"1.51 fold enrichment (6-mer frequency, TF over GST control)"
same,binding signal,ELK4,"1.49 fold enrichment (6-mer frequency, TF over GST control)"
same,binding signal,ETV2,"1.48 fold enrichment (6-mer frequency, TF over GST control)"
same,binding signal,ELF3,"1.25 fold enrichment (6-mer frequency, TF over GST control)"
same,binding signal,CRX,"1.33 fold enrichment (6-mer frequency, TF over GST control)"
same,binding signal,ETV1,"1.41 fold enrichment (6-mer frequency, TF over GST control)"
